Substitutions are numbered along the chain they refer to.
What was measured:
Assay in all cases: yeast three-hybrid, YBZ-1, SC-Leu-His + 0.5 mM 3-AT, 4 days
Conditions in all cases: tags: N-Gal4 AD-HA kept; label: inside an RPR1-promoter hybrid RNA with tandem MS2 sites; ssRNA
PUM1 PUF domain R8-RKV = PUM1 PUF domain R8-RKV (Homo sapiens, UniProt Q14671 828-1176, N1122R;Y1123K;Q1126V)
Outline: (§1)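 Repeat regions from input (SC-Leu) and selection (SC-Leu-His + 0.5 mM 3-AT) plates were PCR-amplified and Illumina-sequenced after four days of growth. The cells were strain YBZ-1 with a LexA–MS2 coat fusion and a HIS3 reporter, co-expressing Pumilio-1 PUF domain libraries and matching RNA elements from a centromeric plasmid. The interaction score is the log change in variant frequency from input to selection, taken in log2 with a pseudocount of 1 for absent variants.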

PUM1 PUF domain R8-LYL = PUM1 PUF domain R8-LYL (Homo sapiens, UniProt Q14671 828-1176, N1122L;Q1126L)
Outline: as §1

PUM1 PUF domain R8-KFL = PUM1 PUF domain R8-KFL (Homo sapiens, UniProt Q14671 828-1176, N1122K;Y1123F;Q1126L)
Outline: as §1

PUM1 PUF domain R1-GCK = PUM1 PUF domain R1-GCK (Homo sapiens, UniProt Q14671 828-1176, S863G;R864C;Q867K)
Outline: as §1

PUM1 PUF domain R4-WGG = PUM1 PUF domain R4-WGG (Homo sapiens, UniProt Q14671 828-1176, N971W;H972G;Q975G)
Outline: as §1

PUM1 PUF domain R4-DHA = PUM1 PUF domain R4-DHA (Homo sapiens, UniProt Q14671 828-1176, N971D;Q975A)
Outline: as §1

PUM1 PUF domain R7-RNR = PUM1 PUF domain R7-RNR (Homo sapiens, UniProt Q14671 828-1176, S1079R;E1083R)
Outline: as §1

PUM1 PUF domain R4-LHH = PUM1 PUF domain R4-LHH (Homo sapiens, UniProt Q14671 828-1176, N971L;Q975H)
Outline: as §1

PUM1 PUF domain R5-RRF = PUM1 PUF domain R5-RRF (Homo sapiens, UniProt Q14671 828-1176, C1007R;Q1011F)
Outline: as §1

PUM1 PUF domain R5-KYA = PUM1 PUF domain R5-KYA (Homo sapiens, UniProt Q14671 828-1176, C1007K;R1008Y;Q1011A)
Outline: as §1

PUM1 PUF domain R5-CNH = PUM1 PUF domain R5-CNH (Homo sapiens, UniProt Q14671 828-1176, R1008N;Q1011H)
Outline: as §1

PUM1 PUF domain R5-RAT = PUM1 PUF domain R5-RAT (Homo sapiens, UniProt Q14671 828-1176, C1007R;R1008A;Q1011T)
Outline: as §1

PUM1 PUF domain R5-RFW = PUM1 PUF domain R5-RFW (Homo sapiens, UniProt Q14671 828-1176, C1007R;R1008F;Q1011W)
Outline: as §1

PUM1 PUF domain R1-SRD = PUM1 PUF domain R1-SRD (Homo sapiens, UniProt Q14671 828-1176, Q867D)
Outline: as §1

PUM1 PUF domain R6-RYK = molecular target: T1, PUM1 PUF domain R6-RYK (Homo sapiens, UniProt Q14671 828-1176, N1043R;Q1047K)
T1 sequence: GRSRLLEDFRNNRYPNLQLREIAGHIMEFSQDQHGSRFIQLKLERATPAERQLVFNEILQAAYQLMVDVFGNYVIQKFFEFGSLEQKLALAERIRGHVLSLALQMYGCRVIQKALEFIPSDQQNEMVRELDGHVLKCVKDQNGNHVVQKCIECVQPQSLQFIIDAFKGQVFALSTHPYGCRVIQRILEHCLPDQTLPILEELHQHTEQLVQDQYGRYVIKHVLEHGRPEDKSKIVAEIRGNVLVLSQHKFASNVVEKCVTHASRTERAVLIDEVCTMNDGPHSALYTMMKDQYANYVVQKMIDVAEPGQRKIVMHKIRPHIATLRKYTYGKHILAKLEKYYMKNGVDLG
Outline: as §1

PUM1 PUF domain R3-THE = PUM1 PUF domain R3-THE (Homo sapiens, UniProt Q14671 828-1176, C935T;R936H;Q939E)
Outline: as §1

PUM1 PUF domain R6-GWI = molecular target: T2, PUM1 PUF domain R6-GWI (Homo sapiens, UniProt Q14671 828-1176, N1043G;Y1044W;Q1047I)
T2 sequence: T1 sequence with R216G, Y217W, K220I
Outline: as §1

PUM1 PUF domain R4-CRA = PUM1 PUF domain R4-CRA (Homo sapiens, UniProt Q14671 828-1176, N971C;H972R;Q975A)
Outline: as §1

PUM1 PUF domain R6-VWI = molecular target: T3, PUM1 PUF domain R6-VWI (Homo sapiens, UniProt Q14671 828-1176, N1043V;Y1044W;Q1047I)
T3 sequence: T1 sequence with R216V, Y217W, K220I
Outline: as §1

PUM1 PUF domain R6-SRD = molecular target: T4, PUM1 PUF domain R6-SRD (Homo sapiens, UniProt Q14671 828-1176, N1043S;Y1044R;Q1047D)
T4 sequence: T1 sequence with R216S, Y217R, K220D
Outline: as §1

Sequence of PUM1 PUF domain R4-WGG (Q14671 828-1176 N971W/H972G/Q975G): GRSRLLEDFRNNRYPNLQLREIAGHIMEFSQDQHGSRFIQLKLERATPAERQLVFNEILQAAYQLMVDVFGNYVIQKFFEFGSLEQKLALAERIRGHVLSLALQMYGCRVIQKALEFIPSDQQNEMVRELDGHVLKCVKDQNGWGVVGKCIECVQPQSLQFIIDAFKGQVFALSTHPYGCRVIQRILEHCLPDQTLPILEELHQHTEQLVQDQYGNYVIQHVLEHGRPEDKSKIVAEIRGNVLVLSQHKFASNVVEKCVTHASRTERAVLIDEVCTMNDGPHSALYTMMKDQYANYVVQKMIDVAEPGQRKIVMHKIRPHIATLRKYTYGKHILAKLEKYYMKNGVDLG

## GGCUAGAACUAGUGGAUCCCCCGGCGCCCGGCGGCUCGAGCCCGGGUAAGCGUAAAUAGUCUGCAUGCCGCCGGGCGCCAUGCCUGCAGGUCGACUCUAGAAAACAUG
PUM1 PUF domain R8-RKV
  binding signal: 2.31 log2 enrichment (interaction score)
PUM1 PUF domain R8-LYL
  binding signal: 2.29 log2 enrichment (interaction score)
PUM1 PUF domain R8-KFL
  binding signal: 4.76 log2 enrichment (interaction score)

## GGCUAGAACUAGUGGAUCCCCCGGCGCCCGGCGGCUCGAGCCCGGGUAAGUGUAAAUUGUCUGCAUGCCGCCGGGCGCCAUGCCUGCAGGUCGACUCUAGAAAACAUG
PUM1 PUF domain R1-GCK
  binding signal: 1.58 log2 enrichment (interaction score)

## GGCUAGAACUAGUGGAUCCCCCGGCGCCCGGCGGCUCGAGCCCGGGUAAGUGUACAUAGUCUGCAUGCCGCCGGGCGCCAUGCCUGCAGGUCGACUCUAGAAAACAUG
PUM1 PUF domain R4-WGG
  binding signal: 3.3 log2 enrichment (interaction score)
PUM1 PUF domain R4-DHA
  binding signal: 5.96 log2 enrichment (interaction score)

## GGCUAGAACUAGUGGAUCCCCCGGCGCCCGGCGGCUCGAGCCCGGGUAAGUUUAAAUAGUCUGCAUGCCGCCGGGCGCCAUGCCUGCAGGUCGACUCUAGAAAACAUG
PUM1 PUF domain R7-RNR
  binding signal: 5.92 log2 enrichment (interaction score)

## GGCUAGAACUAGUGGAUCCCCCGGCGCCCGGCGGCUCGAGCCCGGGUAAGUGUAUAUAGUCUGCAUGCCGCCGGGCGCCAUGCCUGCAGGUCGACUCUAGAAAACAUG
PUM1 PUF domain R4-WGG
  binding signal: 3.71 log2 enrichment (interaction score)
PUM1 PUF domain R4-LHH
  binding signal: 4.06 log2 enrichment (interaction score)

## GGCUAGAACUAGUGGAUCCCCCGGCGCCCGGCGGCUCGAGCCCGGGUAAGUGUUAAUAGUCUGCAUGCCGCCGGGCGCCAUGCCUGCAGGUCGACUCUAGAAAACAUG
PUM1 PUF domain R5-RRF
  binding signal: 3.3 log2 enrichment (interaction score)
PUM1 PUF domain R5-KYA
  binding signal: 4.12 log2 enrichment (interaction score)
PUM1 PUF domain R5-CNH
  binding signal: 2.78 log2 enrichment (interaction score)
PUM1 PUF domain R5-RAT
  binding signal: 1.36 log2 enrichment (interaction score)

## GGCUAGAACUAGUGGAUCCCCCGGCGCCCGGCGGCUCGAGCCCGGGUAAGUGUAAAUCGUCUGCAUGCCGCCGGGCGCCAUGCCUGCAGGUCGACUCUAGAAAACAUG
PUM1 PUF domain R1-GCK
  binding signal: 2.79 log2 enrichment (interaction score)

## GGCUAGAACUAGUGGAUCCCCCGGCGCCCGGCGGCUCGAGCCCGGGUAAGUGUGAAUAGUCUGCAUGCCGCCGGGCGCCAUGCCUGCAGGUCGACUCUAGAAAACAUG
PUM1 PUF domain R5-RFW
  binding signal: 2.92 log2 enrichment (interaction score)
PUM1 PUF domain R5-KYA
  binding signal: 0.9 log2 enrichment (interaction score)

## GGCUAGAACUAGUGGAUCCCCCGGCGCCCGGCGGCUCGAGCCCGGGUAAGUGUAAAUGGUCUGCAUGCCGCCGGGCGCCAUGCCUGCAGGUCGACUCUAGAAAACAUG
PUM1 PUF domain R1-SRD
  binding signal: 3.35 log2 enrichment (interaction score)

## GGCUAGAACUAGUGGAUCCCCCGGCGCCCGGCGGCUCGAGCCCGGGUAAGUGUAGAUAGUCUGCAUGCCGCCGGGCGCCAUGCCUGCAGGUCGACUCUAGAAAACAUG
PUM1 PUF domain R4-WGG
  binding signal: 1.6 log2 enrichment (interaction score)

## GGCUAGAACUAGUGGAUCCCCCGGCGCCCGGCGGCUCGAGCCCGGGUAAGUCUAAAUAGUCUGCAUGCCGCCGGGCGCCAUGCCUGCAGGUCGACUCUAGAAAACAUG
PUM1 PUF domain R7-RNR
  binding signal: 4.72 log2 enrichment (interaction score)

## GGCUAGAACUAGUGGAUCCCCCGGCGCCCGGCGGCUCGAGCCCGGGUAAGUGUAAAUAGUCUGCAUGCCGCCGGGCGCCAUGCCUGCAGGUCGACUCUAGAAAACAUG
PUM1 PUF domain R8-LYL
  binding signal: 0.84 log2 enrichment (interaction score)
PUM1 PUF domain R4-WGG
  binding signal: 2.44 log2 enrichment (interaction score)
PUM1 PUF domain R5-RFW
  binding signal: 1.35 log2 enrichment (interaction score)
PUM1 PUF domain R6-RYK
  binding signal: 3.06 log2 enrichment (interaction score)
PUM1 PUF domain R5-KYA
  binding signal: 3.48 log2 enrichment (interaction score)
PUM1 PUF domain R3-THE
  binding signal: 2.11 log2 enrichment (interaction score)
PUM1 PUF domain R6-GWI
  binding signal: 2.34 log2 enrichment (interaction score)
PUM1 PUF domain R4-CRA
  binding signal: 3.82 log2 enrichment (interaction score)

## GGCUAGAACUAGUGGAUCCCCCGGCGCCCGGCGGCUCGAGCCCGGGUAAGUGAAAAUAGUCUGCAUGCCGCCGGGCGCCAUGCCUGCAGGUCGACUCUAGAAAACAUG
PUM1 PUF domain R6-VWI
  binding signal: 5.74 log2 enrichment (interaction score)

## GGCUAGAACUAGUGGAUCCCCCGGCGCCCGGCGGCUCGAGCCCGGGUAAGUGUCAAUAGUCUGCAUGCCGCCGGGCGCCAUGCCUGCAGGUCGACUCUAGAAAACAUG
PUM1 PUF domain R5-RRF
  binding signal: 3.03 log2 enrichment (interaction score)
PUM1 PUF domain R5-RFW
  binding signal: 3.42 log2 enrichment (interaction score)
PUM1 PUF domain R5-KYA
  binding signal: 3.04 log2 enrichment (interaction score)
PUM1 PUF domain R5-RAT
  binding signal: 3.06 log2 enrichment (interaction score)

## GGCUAGAACUAGUGGAUCCCCCGGCGCCCGGCGGCUCGAGCCCGGGUAAGUGGAAAUAGUCUGCAUGCCGCCGGGCGCCAUGCCUGCAGGUCGACUCUAGAAAACAUG
PUM1 PUF domain R6-SRD
  binding signal: 4.81 log2 enrichment (interaction score)

Reference: publication PMC8384837, “Expanding the binding specificity for RNA recognition by a PUF domain”
